Measured values as given in PubChem BioAssay AID1159580 (chemical genetic matrix, 2015).
Values joined by “and” are separate entries in the source; they are usually repeats but may differ in a detail not shown here. Equal entries are not always repeated. Among all 5,500 compounds or so, about 2,000 (36%) were called active. Another 18% or so got no clear call; they are omitted. No stated cut-off is given here; in the data, active means normalized growth mostly below about 0.91 (no sharp cut-off); inconclusive means no clear call, values can overlap the other calls; inactive means mostly above about 0.92. This is one part of the list.

Assay: chemical genetic growth profiling, strain panel (AID 1159580);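 further: tested at 20 µM; growth read once vehicle control cultures reached saturation at 30 °C; 1 = growth at the plate median or of vehicle wells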
Conditions: S. cerevisiae deletion strains, growth OD

CC(=O)[C@H]1CCC2C3CC=C4C[C@@H](O)CC[C@]4(C)C3CC[C@@]21C (stereo partly specified)
normalized growth (locus YAL013W, strain DEP1, stronger effect = lower value): 0.999 (inactive)
normalized growth (locus YAL021C, strain ccr4, stronger effect = lower value): 0.958 (inactive)
normalized growth (locus YAL026C, strain drs2, stronger effect = lower value): 0.788 (active)
normalized growth (locus YAL030W, strain snc1, stronger effect = lower value): 0.956 (inactive)
normalized growth (locus YBL061C, strain skt5, stronger effect = lower value): 0.981 (inactive)
normalized growth (locus YBR009C, strain hhf1, stronger effect = lower value): 0.929 (inactive)
normalized growth (locus YBR021W, strain FUR4, stronger effect = lower value): 0.962 (inactive)
normalized growth (locus YBR023C, strain chs3, stronger effect = lower value): 0.969 (inactive)
normalized growth (locus YBR171W, strain sec66, stronger effect = lower value): 0.996 (inactive)
normalized growth (locus YBR229C, strain ROT2, stronger effect = lower value): 1.01 (inactive)
normalized growth (locus YBR231C, strain swc5, stronger effect = lower value): 0.955 (inactive)
normalized growth (locus YBR279W, strain paf1, stronger effect = lower value): 0.981 (inactive)
normalized growth (locus YCL011C, strain gbp2, stronger effect = lower value): 0.947 (inactive)
normalized growth (locus YCL016C, strain dcc1, stronger effect = lower value): 0.95 (inactive)
normalized growth (locus YCL029C, strain bik1, stronger effect = lower value): 0.966 (inactive)
normalized growth (locus YCL069W, strain vba3, stronger effect = lower value): 0.897 (active)
normalized growth (locus YCR088W, strain abp1, stronger effect = lower value): 1.02 (inactive)
normalized growth (locus YDL005C, strain med2, stronger effect = lower value): 1 (inactive)
normalized growth (locus YDL035C, strain GPR1, stronger effect = lower value): 0.863 (inactive)
normalized growth (locus YDL040C, strain nat1, stronger effect = lower value): 1.01 (inactive)
normalized growth (locus YDL074C, strain BRE1, stronger effect = lower value): 0.836 (inactive)
normalized growth (locus YDL101C, strain DUN1, stronger effect = lower value): 0.985 (inactive)
normalized growth (locus YDL134C, strain PPH21, stronger effect = lower value): 0.957 (inactive)
normalized growth (locus YDL185W, strain tfp1, stronger effect = lower value): 1.02 (inactive)
normalized growth (locus YDL192W, strain arf1, stronger effect = lower value): 1.02 (inactive)
normalized growth (locus YDR001C, strain nth1, stronger effect = lower value): 1.02 (inactive)
normalized growth (locus YDR069C, strain doa4, stronger effect = lower value): 0.965 (inactive)
normalized growth (locus YDR101C, strain arx1, stronger effect = lower value): 1.01 (inactive)
normalized growth (locus YDR137W, strain rgp1, stronger effect = lower value): 0.518 (active)
normalized growth (locus YDR150W, strain NUM1, stronger effect = lower value): 1.01 (inactive)
normalized growth (locus YDR159W, strain sac3, stronger effect = lower value): 0.927 (inactive)
normalized growth (locus YDR162C, strain NBP2, stronger effect = lower value): 0.958 (inactive)
normalized growth (locus YDR195W, strain ref2): 1.28 [resistant] (active)
normalized growth (locus YDR297W, strain sur2, stronger effect = lower value): 0.973 (inactive)
normalized growth (locus YDR318W, strain mcm21, stronger effect = lower value): 0.94 (inactive)
normalized growth (locus YDR334W, strain swr1, stronger effect = lower value): 1.03 (inactive)
normalized growth (locus YDR335W, strain msn5, stronger effect = lower value): 0.958 (inactive)
normalized growth (locus YDR388W, stronger effect = lower value): 0.981 (inactive)
normalized growth (locus YDR392W, strain spt3, stronger effect = lower value): 0.335 (active)
normalized growth (locus YDR502C, strain sam2, stronger effect = lower value): 0.943 (inactive)
normalized growth (locus YEL003W, strain gim4, stronger effect = lower value): 0.938 (inactive)
normalized growth (locus YEL037C, strain rad23, stronger effect = lower value): 0.976 (inactive)
normalized growth (locus YEL061C, strain CIN8 (second series), stronger effect = lower value): 1.01 (inactive)
normalized growth (locus YEL061C, strain CIN8, stronger effect = lower value): 1.01 (inactive)
normalized growth (locus YER015W, strain faa2, stronger effect = lower value): 0.939 (inactive)
normalized growth (locus YER016W, strain bim1, stronger effect = lower value): 0.996 (inactive)
normalized growth (locus YER110C, stronger effect = lower value): 1.03 (inactive)
normalized growth (locus YER111C, strain swi4, stronger effect = lower value): 1.01 (inactive)
normalized growth (locus YER155C, strain BEM2 (second series), stronger effect = lower value): 0.774 (active)
normalized growth (locus YER155C, strain BEM2, stronger effect = lower value): 1.01 (inactive)
normalized growth (locus YER167W, strain BCK2, stronger effect = lower value): 0.926 (inactive)
normalized growth (locus YFR010W, strain ubp6, stronger effect = lower value): 1.05 (inactive)
normalized growth (locus YGL078C, strain dbp3, stronger effect = lower value): 1.02 (inactive)
normalized growth (locus YGL086W, strain mad1, stronger effect = lower value): 0.944 (inactive)
normalized growth (locus YGL167C, strain pmr1, stronger effect = lower value): 0.996 (inactive)
normalized growth (locus YGL173C, strain kem1, stronger effect = lower value): 0.923 (inactive)
normalized growth (locus YGL227W, strain vid30, stronger effect = lower value): 1.01 (inactive)
normalized growth (locus YGL240W, strain doc1, stronger effect = lower value): 0.982 (inactive)
normalized growth (locus YGL248W, strain PDE1, stronger effect = lower value): 0.962 (inactive)
normalized growth (locus YGL253W, strain hxk2, stronger effect = lower value): 0.9 (active)
normalized growth (locus YGR078C, strain PAC10, stronger effect = lower value): 0.879 (inactive)
normalized growth (locus YGR135W, strain pre9, stronger effect = lower value): 0.904 (inactive)
normalized growth (locus YGR229C, strain SMI1, stronger effect = lower value): 0.958 (inactive)
normalized growth (locus YGR252W, strain gcn5, stronger effect = lower value): 0.65 (active)
normalized growth (locus YHR013C, strain ard1, stronger effect = lower value): 0.948 (inactive)
normalized growth (locus YHR027C, strain rpn1, stronger effect = lower value): 0.961 (inactive)
normalized growth (locus YHR030C, strain SLT2, stronger effect = lower value): 0.95 (inactive) and 0.954 (inactive)
normalized growth (locus YHR079C, strain IRE1 (second series), stronger effect = lower value): 0.998 (inactive)
normalized growth (locus YHR079C, strain IRE1, stronger effect = lower value): 0.988 (inactive)
normalized growth (locus YHR094C, strain hxt1, stronger effect = lower value): 1.03 (inactive)
normalized growth (locus YHR129C, strain ARP1, stronger effect = lower value): 1.01 (inactive)
normalized growth (locus YHR142W, strain chs7, stronger effect = lower value): 0.862 (active)
normalized growth (locus YHR200W, strain rpn10, stronger effect = lower value): 0.965 (inactive)
normalized growth (locus YIL066C, strain RNR3, stronger effect = lower value): 0.865 (inactive)
normalized growth (locus YIL073C, strain SPO22, stronger effect = lower value): 0.807 (inactive)
normalized growth (locus YIL125W, strain kgd1, stronger effect = lower value): 1.03 (inactive)
normalized growth (locus YIR030C, strain dcg1, stronger effect = lower value): 1.04 (inactive)
normalized growth (locus YJL092W, strain hpr5, stronger effect = lower value): 0.97 (inactive)
normalized growth (locus YJL095W, strain BCK1 (second series), stronger effect = lower value): 0.935 (inactive)
normalized growth (locus YJL095W, strain BCK1, stronger effect = lower value): 0.754 (active) and 0.958 (inactive)
normalized growth (locus YJL115W, strain asf1, stronger effect = lower value): 0.994 (inactive)
normalized growth (locus YJL129C, strain trk1, stronger effect = lower value): 0.935 (inactive)
normalized growth (locus YJL134W, strain LCB3, stronger effect = lower value): 1.01 (inactive)
normalized growth (locus YJL154C, strain vps35, stronger effect = lower value): 1.01 (inactive)
normalized growth (locus YJL164C, strain tpk1, stronger effect = lower value): 0.923 (inactive)
normalized growth (locus YJL166W, strain qcr8, stronger effect = lower value): 0.895 (active)
normalized growth (locus YJL168C, strain set2, stronger effect = lower value): 1.03 (inactive)
normalized growth (locus YJL187C, strain SWE1 (second series), stronger effect = lower value): 0.945 (inactive)
normalized growth (locus YJR043C, strain POL32, stronger effect = lower value): 0.991 (inactive)
normalized growth (locus YJR066W, strain TOR1, stronger effect = lower value): 0.866 (inactive)
normalized growth (locus YJR075W, strain HOC1, stronger effect = lower value): 0.933 (inactive)
